Measurements taken from the supplement of paper PMC8975748.
Counter-ions that a name gives are not always drawn. ± gives the standard deviation of the averaged measurements.

Key:
[1] = tested on: Saccharomyces cerevisiae BY4741 SeMeCo community; assay: z-score of subpopulation abundance vs DMSO median, subpopulation auxotrophic for M; higher = larger share of this subpopulation than in DMSO controls; details: 10 µM; 24 h; SM minimal medium; subpopulation (auxotrophy): M
Method in brief: (§1)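 Subpopulation abundance was reported as a z-score against the median of vehicle wells. The Saccharomyces cerevisiae BY4741 community, carrying four plasmids that each restored one auxotrophy and encoded a distinct fluorescent protein, was grown 24 h in minimal SM medium in 384-well plates holding library drugs at 10 µM final. Cells were paraformaldehyde-fixed and imaged by automated confocal microscopy, with single-auxotroph fluorescent strains used for thresholds and autofluorescence correction.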

[2] = tested on: Saccharomyces cerevisiae BY4741 SeMeCo community; assay: z-score of subpopulation abundance vs DMSO median, subpopulation auxotrophic for L; higher = larger share of this subpopulation than in DMSO controls; details: 10 µM; 24 h; SM minimal medium; subpopulation (auxotrophy): L
Method in brief: as §1

[3] = tested on: Saccharomyces cerevisiae BY4741 SeMeCo community; assay: z-score of subpopulation abundance vs DMSO median, subpopulation auxotrophic for U; higher = larger share of this subpopulation than in DMSO controls; details: 10 µM; 24 h; SM minimal medium; subpopulation (auxotrophy): U
Method in brief: as §1

[4] = tested on: Saccharomyces cerevisiae BY4741 SeMeCo community; assay: z-score of subpopulation abundance vs DMSO median, subpopulation auxotrophic for LU; higher = larger share of this subpopulation than in DMSO controls; details: 10 µM; 24 h; SM minimal medium; subpopulation (auxotrophy): LU
Method in brief: as §1

[5] = tested on: Saccharomyces cerevisiae BY4741 SeMeCo community; assay: z-score of subpopulation abundance vs DMSO median, subpopulation auxotrophic for LM; higher = larger share of this subpopulation than in DMSO controls; details: 10 µM; 24 h; SM minimal medium; subpopulation (auxotrophy): LM
Method in brief: as §1

[6] = tested on: Saccharomyces cerevisiae BY4741 SeMeCo community; assay: z-score of subpopulation abundance vs DMSO median, subpopulation auxotrophic for HM; higher = larger share of this subpopulation than in DMSO controls; details: 10 µM; 24 h; SM minimal medium; subpopulation (auxotrophy): HM
Method in brief: as §1

[7] = tested on: Saccharomyces cerevisiae BY4741 SeMeCo community; assay: z-score of subpopulation abundance vs DMSO median, subpopulation auxotrophic for HU; higher = larger share of this subpopulation than in DMSO controls; details: 10 µM; 24 h; SM minimal medium; subpopulation (auxotrophy): HU
Method in brief: as §1

[8] = tested on: Saccharomyces cerevisiae BY4741 SeMeCo community; assay: z-score of subpopulation abundance vs DMSO median, subpopulation auxotrophic for UM; higher = larger share of this subpopulation than in DMSO controls; details: 10 µM; 24 h; SM minimal medium; subpopulation (auxotrophy): UM
Method in brief: as §1

[9] = tested on: Saccharomyces cerevisiae BY4741 SeMeCo community; assay: z-score of subpopulation abundance vs DMSO median, subpopulation auxotrophic for HLU; higher = larger share of this subpopulation than in DMSO controls; details: 10 µM; 24 h; SM minimal medium; subpopulation (auxotrophy): HLU
Method in brief: as §1

[10] = tested on: Saccharomyces cerevisiae BY4741 SeMeCo community; assay: z-score of subpopulation abundance vs DMSO median, subpopulation auxotrophic for HLM; higher = larger share of this subpopulation than in DMSO controls; details: 10 µM; 24 h; SM minimal medium; subpopulation (auxotrophy): HLM
Method in brief: as §1

[11] = tested on: Saccharomyces cerevisiae BY4741 SeMeCo community; assay: z-score of subpopulation abundance vs DMSO median, subpopulation auxotrophic for HUM; higher = larger share of this subpopulation than in DMSO controls; details: 10 µM; 24 h; SM minimal medium; subpopulation (auxotrophy): HUM
Method in brief: as §1

[12] = tested on: Saccharomyces cerevisiae BY4741 SeMeCo community; assay: z-score of subpopulation abundance vs DMSO median, subpopulation auxotrophic for LUM; higher = larger share of this subpopulation than in DMSO controls; details: 10 µM; 24 h; SM minimal medium; subpopulation (auxotrophy): LUM
Method in brief: as §1

[13] = tested on: Saccharomyces cerevisiae BY4741 SeMeCo community; assay: z-score of subpopulation abundance vs DMSO median, subpopulation auxotrophic for HLUM; higher = larger share of this subpopulation than in DMSO controls; details: 10 µM; 24 h; SM minimal medium; subpopulation (auxotrophy): HLUM
Method in brief: as §1

[14] = tested on: Saccharomyces cerevisiae BY4741 SeMeCo community; assay: z-score of subpopulation abundance vs DMSO median, subpopulation auxotrophic for H; higher = larger share of this subpopulation than in DMSO controls; details: 10 µM; 24 h; SM minimal medium; subpopulation (auxotrophy): H
Method in brief: as §1

[15] = tested on: Saccharomyces cerevisiae BY4741 SeMeCo community; assay: z-score of subpopulation abundance vs DMSO median, subpopulation auxotrophic for HL; higher = larger share of this subpopulation than in DMSO controls; details: 10 µM; 24 h; SM minimal medium; subpopulation (auxotrophy): HL
Method in brief: as §1

[16] = tested on: Saccharomyces cerevisiae BY4741 SeMeCo community; assay: mean cell size (pixel area) (pixels); higher = larger cells; details: 10 µM; 24 h; SM minimal medium
Method in brief: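 Mean cell pixel area per well was measured in a four-plasmid fluorescent community of Saccharomyces cerevisiae BY4741, where every plasmid complements one auxotrophy and carries a fluorescent marker. Cells from an overnight preculture at OD600 = 1.0 were diluted to OD600 = 0.3 and dispensed at 70 µl into 384-well plates acoustically predosed with drug to a final 10 µM in SM medium. Incubation lasted 24 h, followed by paraformaldehyde fixation, automated confocal imaging and analysis in Harmony. Reported figures are averaged over 3 replicates. Same SeMeCo high-content imaging drug screen: Selleck FDA-approved drugs at 10 µM, 24 h in SM medium, 384-well plates, 3 replicates.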

[17] = tested on: Saccharomyces cerevisiae BY4741 SeMeCo community; assay: z-score of prototroph abundance vs DMSO median; higher = larger share of this subpopulation than in DMSO controls; details: 10 µM; 24 h; SM minimal medium; subpopulation (auxotrophy): Prototroph
Method in brief: as §1

Compound	z-score of subpopulation abundance [1]	z-score of subpopulation abundance [2]	z-score of subpopulation abundance [3]	z-score of subpopulation abundance [4]	z-score of subpopulation abundance [5]	z-score of subpopulation abundance [6]	z-score of subpopulation abundance [7]	z-score of subpopulation abundance [8]	z-score of subpopulation abundance [9]	z-score of subpopulation abundance [10]	z-score of subpopulation abundance [11]	z-score of subpopulation abundance [12]	z-score of subpopulation abundance [13]	z-score of subpopulation abundance [14]	z-score of subpopulation abundance [15]	mean cell size [16]	z-score of prototroph abundance [17]
CC1(C)S[C@@H]2[C@H](NC(=O)Cc3ccccc3)C(=O)N2[C@H]1C(=O)O [Benzathine penicilline]	-0.52	-0.58	-0.09	-0.74	-0.93	-0.76	0.01	-0.06	-0.11	0.37	-0.33	-0.44	0.29				
CCC1=C(C)CN(C(=O)NCCc2ccc(S(=O)(=O)NC(=O)N[C@H]3CC[C@H](C)CC3)cc2)C1=O [Glimepiride]	-0.24	0.24	-0.47	-0.1	0.34	0.24	0.22	0.19	0.26	0.03	0.42	-0.01	0.7	-0.23	0.01		
COc1cccc(CCc2ccccc2OCC(CN(C)C)OC(=O)CCC(=O)O)c1 (stereo not drawn) [Sarpogrelate hydrochloride]	-0.54	-0.31		-0.09		-0.54		0.14	-0.99	-0.89	-0.04		-0.48	-0.59		12.3 ± 0.35	0.79
Cc1cccc(C#Cc2ccccc2)n1	-0.25	0.06	0.22	0.12	-0.31	-0.61	-0.18	-0.28	-0.17	-0.43	-0.32	-0.34	-0.82	0.06	-0.06		0.53
CC(C)(C)C(=O)C(Oc1ccc(Cl)cc1)n1ccnc1 (stereo not drawn) [Climbazole]	7.09	-2.61	-1.3	-2.81	0.49	9.21	4.67	24.4	1.28	12.1	9.71	5.42	8.88	2.84	2.46		
COc1cccc(-c2c(C)n(Cc3c(F)cccc3C(F)(F)F)c(=O)n(C[C@H](NCCCC(=O)O)c3ccccc3)c2=O)c1F [Elagolix Sodium]	-0.72	-0.55	0.24	-0.52	-0.38	-0.13	0.74		-0.37	-0.27	0.12	-0.77	-0.29	1.38	0.13		0.61
CSc1nc2cc(Cl)c(Oc3cccc(Cl)c3Cl)cc2[nH]1 [Triclabendazole]	-9.19	-0.07	-0.92	0.92	-2.65	-3.03	2.73	-5.17	2.64	7.41	-1.46		4.69		3.65		1.8
COC(=O)C1=C(C)NC(C)=C(C(=O)OCCN2CCN(C(c3ccccc3)c3ccccc3)CC2)C1c1cccc([N+](=O)[O-])c1 (stereo not drawn) [Manidipine]	1.78	0.96		-1.04	2.53	2.14	0.65	-0.6	1.73	0.64	2.11	0.72	0.6	2.53	2.76		-1.43
COC(=O)C1=C(C)NC(C)=C(C(=O)OCCN2CCN(C(c3ccccc3)c3ccccc3)CC2)C1c1cccc([N+](=O)[O-])c1 (stereo not drawn) [Manidipine 2HCl]	2.89	0.47		-0.77	2.4	2.87	0.05	-0.8	0.54	1.42		0.89	0.77	1.78	2.26	12 ± 0.3	-1.31
Nc1ccc(S(=O)(=O)Nc2cnc3ccccc3n2)cc1 [Sulfaquinoxaline sodium]	1.16	-1.08	1.01	0.22	0.34	0.61	1.05		0.31	-0.05		0.81	-0.23	-1.04	-0.29	12 ± 0.22	
CN1C(C(=O)Nc2ccccn2)=C(O)c2ccccc2S1(=O)=O [Piroxicam]	-0.1	-0.78	-0.17	-0.71	-1.45	-0.94	-0.6	-0.3	-1.14		-0.89	-1.33	-0.92	-0.62	-0.37	12.79 ± 0.11	1.29
COc1ccc(C(C)=O)c(O)c1 [Paeonol]	-0.69	0.17	0.71	0.12	0.14		0.44	0.01	-0.12	-0.22		-0.79	0.01	0.01		12.4 ± 0.15	-0.25
c1cnc2cc3c(cc2n1)[C@@H]1CNC[C@H]3C1 [Varenicline Tartrate]	-0.55	-0.32	-0.22	-0.66	0.09	-0.22	-0.05	-0.54	-0.4	0.76		-0.39		0.28	0.16	12.1 ± 0.23	0.71
C[C@H]1COc2c(C3(N)CC3)c(F)cc3c(=O)c(C(=O)O)cn1c23 [Pazufloxacin mesylate]	-0.46	0.31	0.53	0.86	-0.18	-0.36		-0.02	1.38	-0.08		-0.3	0.08	0.02		12.5 ± 0.28	-0.35
